In PubChem BioAssay:
Entries with a potency or affinity are not part of this list. The source made the active and inactive calls.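 How the source made its calls: active means signal drop whose fitted half-maximal concentration is at most twice the top valid dose, in every test run; inconclusive means mixed calls across runs, poor fit, or flat 30 to 70% inhibition; inactive means wrong direction, flat within 30%, or potency beyond limit.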

Experiment: RMG-1 ovarian cancer cell viability loss – cherry-pick, dose response (AID 687029);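 further: cells exposed to compound for 96 hours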
Conditions: RMG-1 viability, CellTiterGlo ATP luminescence, 96 h; series mostly up to 35 µM

SMILES | outcome
Cc1ccc(S(=O)(=O)N(C)C[C@@H]2Oc3cc(C#Cc4ccncc4)ccc3S(=O)(=O)N([C@@H](C)CO)C[C@H]2C)cc1 | inactive
C[C@H]1CN([C@@H](C)CO)C(=O)c2cccc(NC(=O)Nc3ccc(F)cc3)c2O[C@H]1CN(C)C(=O)Nc1ccc(C(F)(F)F)cc1 | inactive
COc1ccc(-c2ccc3c(c2)[C@@H]2[C@@H](CCN2C(=O)C2CCCC2)[C@H](CO)N3C)cc1 | inactive
C[C@@H]1CCCCO[C@H](CN(C)Cc2ccc(Cl)c(Cl)c2)[C@H](C)CN([C@@H](C)CO)C(=O)c2cc(NC(=O)Nc3ccc(F)cc3)ccc2O1 | inactive
COc1ccccc1-c1ccc2c(c1)O[C@H](CN(C)Cc1ccc3c(c1)OCO3)[C@H](C)CN([C@@H](C)CO)S2(=O)=O | inactive
Cc1ccc(S(=O)(=O)N(C)C[C@@H]2Oc3c(NC(=O)c4ccc(-c5nccs5)cc4)cccc3C(=O)N([C@@H](C)CO)C[C@@H]2C)cc1 | inactive
CCCN1[C@H](C(=O)N2CCOCC2)[C@@H](CO)[C@@H]2Cn3c(ccc(/C=C/c4ccccc4)c3=O)[C@@H]21 | inactive
C[C@@H]1CCCCO[C@@H](CN(C)Cc2ccc(C(F)(F)F)cc2)[C@H](C)CN([C@@H](C)CO)C(=O)c2cc(NS(=O)(=O)c3ccccc3)ccc2O1 | inactive
O=C(C[C@H]1C[C@@H]2c3cc(NC(=O)Nc4ccc(C(F)(F)F)cc4)ccc3O[C@@H]2[C@@H](CO)O1)NCCc1ccccc1 | inactive
C[C@@H]1CN([C@@H](C)CO)C(=O)c2cc(NC(=O)c3ccccc3)ccc2O[C@@H](C)CCCCO[C@H]1CN(C)Cc1ccc(C(F)(F)F)cc1 | inactive
